{
  "source": "PubChem BioAssay (NCATS)",
  "note": "Active and inactive are the calls of the source. Calls come from the whole dose curve; as a rule, active = well fitted curve in the direction sought with a large enough effect; inconclusive = small, poorly fitted or top-dose-only effect, or effect the other way, or another doubt; inactive = no such curve, though single readings can be large or run the other way.",
  "data": [
    {"assay": "Inducers of the Endoplasmic Reticulum Stress Response (ERSR) in human glioma: Validation (AID 504836)", "conditions": "human glioma cells, ER stress response reporter; series mostly up to 38.3 µM", "excerpt": "Primary protein unfolding takes place for many diseases, including diabetes and hypoxia, , and triggers a reaction in the cells called ER stress response (ERSR). ). ERSR is designed as a repair mechanism, but ultimately leads to cell death via apoptosis if conditions triggering protein unfolding persist (1). The molecular clue to ERSR activation is the enhancement of the expression of key molecular chaperones, including the glucose regulated protein (GRP) 78. GRP78 is the main sensor for protein folding and the main actuator of the ERSR.\nIn a collaboration between the Southern Research Institute and the NIH Chemical Genomics Center, a cell based screen was developed that reliably uses GRP78 as a sensor to identify small molecules as inducers of ERSR. In resting conditions, GRP78 binds proteins and acts as a natural repressor. Once unfolded proteins are present in the ER, GRP78 releases some of the repressors and binds to the unfolded proteins. The release of the repressors executes the ERSR program. Using a human glioma cell line in a miniaturized, luminescent format, a high-throughput screen was developed to identify actuators of the ERSR.\n(1) Soboloff, J. and S. A. Berger (2002). \"Sustained ER Ca2+ depletion suppresses protein synthesis and induces activation-enhanced cell death in mast cells.\" J Biol Chem 277(16): 13812-20.\nNIH Chemical Genomics Center [NCGC]\nNIH Molecular Libraries Probe Centers Network [MLPCN]\nAssay Submitter (PI): Maurizio Grimaldi, Southern Research Institute\nStable transfected human glioma cell line, U87-MG, are dispensed at density 1000 cells/well into Greiner white solid bottom 1536-well assay plates. Compounds are transferred via Kalypsys pin tool equipped with 1536-pin array (10nl slotted pins, V&P Scientific, San Diego, CA). The assay plates will be incubated for 16 hours and developed by adding appropriate quantities of the Promega Bright Glo reagent. The plates will be incubated at room temperature for 10 minutes prior to being transferred into a ViewLux high-throughput CCD imager (PerkinElmer), wherein end-point measurements of luminescence are acquired.", "values": [
      {"smiles": "CCc1cccc2c3c([nH]c12)C(CC)(CC(=O)O)OCC3", "note": "(stereo not given)", "outcome": "inactive"},
      {"smiles": "CNC[C@H](O)c1ccc(O)c(O)c1", "outcome": "inactive"},
      {"smiles": "C=Cc1c(C)c2cc3[nH]c(cc4nc(cc5nc(cc1[nH]2)C(C)=C5CCC(=O)O)C(CCC(=O)O)=C4C)c(C)c3C=C", "outcome": "inactive"},
      {"smiles": "CNC(=O)Oc1ccc2c(c1)[C@]1(C)CCN(C)[C@@H]1N2C", "outcome": "inactive"},
      {"smiles": "Cc1[nH]c(=O)c(C#N)cc1-c1ccc2nccn2c1", "outcome": "inactive"},
      {"smiles": "Cc1ccc(/C(=C\\CN2CCCC2)c2ccccn2)cc1", "outcome": "inactive"},
      {"smiles": "O=C(Nc1ccc([N+](=O)[O-])cc1Cl)c1cc(Cl)ccc1O", "outcome": "inactive"},
      {"smiles": "c1cnc(N2CCN(Cc3ccc4c(c3)OCO4)CC2)nc1", "outcome": "inactive"},
      {"smiles": "CCNC(=O)N1CCN(CCCC(c2ccc(F)cc2)c2ccc(F)cc2)CC1", "outcome": "inactive"},
      {"smiles": "CCCCCN(CCCCC)C(=O)C(CCC(=O)O)NC(=O)c1ccc(Cl)c(Cl)c1", "note": "(stereo not given)", "outcome": "inactive"},
      {"smiles": "Cc1cc(C(C)(C)C)c(O)c(C)c1CC1=NCCN1", "outcome": "inactive"},
      {"smiles": "O=C(CCCN1CCC(O)(c2cccc(C(F)(F)F)c2)CC1)c1ccc(F)cc1", "outcome": "inactive"},
      {"smiles": "NC(N)=NC(=O)c1nc(Cl)c(N)nc1N", "outcome": "inactive"},
      {"smiles": "COC(=O)C1=C(C)NC(C)=C(C(=O)OC)C1c1ccccc1[N+](=O)[O-]", "outcome": "inactive"},
      {"smiles": "C[C@]12C=CC(=O)C=C1CC[C@H]1[C@@H]3C[C@@H](O)[C@](O)(C(=O)CO)[C@@]3(C)C[C@H](O)[C@@]12F", "outcome": "inactive"},
      {"smiles": "c1ccc([C@H]2CN3CCSC3=N2)cc1", "outcome": "inactive"},
      {"smiles": "O=C(O)CN(CCOCCOCCN(CC(=O)O)CC(=O)O)CC(=O)O", "outcome": "inactive"},
      {"smiles": "Cn1c(=O)c2c(ncn2C)n(C)c1=O", "outcome": "inactive"},
      {"smiles": "CC1=C(CC(=O)O)c2cc(F)ccc2/C1=C\\c1ccc(S(C)(=O)=O)cc1", "outcome": "inactive"},
      {"smiles": "COCCc1ccc(OCC(O)CNC(C)C)cc1", "note": "(stereo not given)", "outcome": "inactive"},
      {"smiles": "Cc1cccc(C)c1NC(=O)C(C)N", "note": "(stereo not given)", "outcome": "inactive"},
      {"smiles": "CCCOc1ccccc1-c1nc2n[nH]nc2c(=O)[nH]1", "outcome": "inactive"},
      {"smiles": "CCOC(=O)C(C)(C)Oc1ccc(Cl)cc1", "outcome": "inactive"},
      {"smiles": "O=C(CCNNC(=O)c1ccncc1)NCc1ccccc1", "outcome": "inactive"},
      {"smiles": "CC(C(=O)O)c1ccc(CC2CCCC2=O)cc1", "note": "(stereo not given)", "outcome": "inactive"},
      {"smiles": "C[N+](C)(C)CCCCCCCCCC[N+](C)(C)C", "outcome": "inactive"},
      {"smiles": "CCC(=O)c1ccc2c(c1)N(CCCN(C)C)c1ccccc1S2", "outcome": "inactive"},
      {"smiles": "Cc1cc(C(C)(C)C)cc(C)c1CC1=NCCN1", "outcome": "inactive"},
      {"smiles": "Oc1ccc(O)cc1", "outcome": "inactive"},
      {"smiles": "CN(C)CCCN1c2ccccc2Sc2ccccc21", "outcome": "inactive"},
      {"smiles": "CCc1cccc(N(C)C(N)=Nc2cccc3ccccc23)c1", "outcome": "inactive"},
      {"smiles": "O=C(O)c1cccnc1Nc1cccc(C(F)(F)F)c1", "outcome": "inactive"},
      {"smiles": "COc1nc(C)nc(Cl)c1NC1=NCCN1", "outcome": "inactive"},
      {"smiles": "NC(N)=N/N=C/c1c(Cl)cccc1Cl", "outcome": "inactive"},
      {"smiles": "Clc1ccc(Cn2c(CN3CCCC3)nc3ccccc32)cc1", "outcome": "inactive"},
      {"smiles": "OC(CCN1CCCCC1)(c1ccccc1)C1CC2C=CC1C2", "note": "(stereo not given)", "outcome": "inactive"},
      {"smiles": "CCOC(=O)C1=C[C@]2(CC)CCCN3CCc4c(n1c1ccccc41)[C@@H]32", "outcome": "inactive"},
      {"smiles": "O=C1N(c2ccccc2)c2ccccc2C1(Cc1ccncc1)Cc1ccncc1", "outcome": "inactive"},
      {"smiles": "Nc1ccn([C@H]2CC[C@@H](CO)O2)c(=O)n1", "outcome": "inactive"},
      {"smiles": "O=C(O)c1nn(Cc2ccc(Cl)cc2Cl)c2ccccc12", "outcome": "inactive"}
    ]}
  ]
}
